Screening results as filed in PubChem.
Hits are enriched below; roughly 5.3% of the tested compounds scored in any of these assays.
TDP1 inh: qHTS Assay for Inhibitors of Tyrosyl-DNA Phosphodiesterase (TDP1). Tyrosyl-DNA phosphodiesterase 1 (Homo sapiens), Q9NUW8. recombinant TDP1, AlphaScreen DNA substrate cleavage. Potency, µM (series often up to 130 µM), inactives show at the highest dose activity change, negative = inhibition, usual class: inhibitors. 0.28% of 350,000 active. AID 485290, 2010; further: potency means the concentration at half of the fitted maximal effect; on the % scale 0 is the no-effect control and ±100 the full control effect; nearly all actives have a fitted effect of over 40% in size
Target sequence (Q9NUW8 whole entry, looked up): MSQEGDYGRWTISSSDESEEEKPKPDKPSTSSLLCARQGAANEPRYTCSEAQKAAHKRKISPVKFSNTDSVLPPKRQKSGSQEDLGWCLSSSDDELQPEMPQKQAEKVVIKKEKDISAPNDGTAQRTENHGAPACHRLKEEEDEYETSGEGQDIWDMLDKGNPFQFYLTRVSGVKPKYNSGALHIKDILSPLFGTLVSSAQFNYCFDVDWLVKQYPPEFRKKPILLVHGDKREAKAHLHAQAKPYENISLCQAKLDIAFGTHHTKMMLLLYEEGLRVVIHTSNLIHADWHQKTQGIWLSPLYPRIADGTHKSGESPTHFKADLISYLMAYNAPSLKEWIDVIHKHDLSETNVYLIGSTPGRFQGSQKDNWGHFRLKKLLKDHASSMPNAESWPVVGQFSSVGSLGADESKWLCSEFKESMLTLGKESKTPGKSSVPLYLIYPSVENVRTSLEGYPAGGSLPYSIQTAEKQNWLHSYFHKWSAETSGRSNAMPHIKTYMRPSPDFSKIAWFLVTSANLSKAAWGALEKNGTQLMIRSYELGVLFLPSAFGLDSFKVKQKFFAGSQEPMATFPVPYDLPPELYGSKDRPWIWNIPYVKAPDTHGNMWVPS
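AlphaScreen read-out: signal falls as enzyme removes the 3' tyrosine-FITC from a 5'-biotinylated DNA oligo (15 nM, 5 min, RT). Enzyme was E. coli-made recombinant Tdp1 at 1 nM, exposed to compound for 15 min beforehand; beads 10 ug/ml, 10 min.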
BAZ2B block: qHTS Assay for Inhibitors of BAZ2B | AlphaScreen BAZ2B-H3K14Ac peptide displacement | 4.4% of 360,000 active | AID 504333, 2011 | Potency, µM (series often up to 114 µM), for inactives: top-dose activity change, negative = inhibition, usual class: inhibitors | Bromodomain adjacent to zinc finger domain protein 2B (Homo sapiens), Q9UIF8; further: potency means the concentration at half of the fitted maximal effect; on the % scale 0 is the no-effect control and ±100 the full control effect; nearly all actives have a fitted effect of over 60% in size
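Compounds, titrated to a top concentration of 110 uM, were incubated 30 min at room temperature with preformed BAZ2B/acetyl-K14 H3 peptide complex (50 nM each). Proximity signal was measured by AlphaScreen after 20 min with beads.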
HP1b chromo inh: HTS for Inhibitors of HP1-beta Chromodomain Interactions with Methylated Histone Tails. Chromobox protein homolog 1 (Homo sapiens), P83916. AlphaScreen HP1-beta / biotin-H3K9me3 peptide binding. Potency, µM (titrated, usually from 114 µM), for the others: top-dose activity change, negative = inhibition, actives largely listed as inhibitors. 0.56% of 390,000 active. AID 540317, 2011; further: potency means the concentration at half of the fitted maximal effect; nearly all actives have a fitted effect of over 70% in size
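AlphaScreen: HP1-beta (50 nM) preformed 30 min with biotin-H3(1-18)K9me3 peptide (50 nM) in PBS pH 7.4, 0.01% Tween-20. Compound added for 30 min at RT, then streptavidin donor/nickel chelate acceptor beads (10 ug/mL) for 30 min.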
CtBP-E1A blk: qHTS Assay for Inhibitors of the CtBP/E1A Interaction. AID 651724, 2012. 0.49% of 340,000 active. activity change, % (concentration not given with the values). AlphaScreen GST-E1A/His-CtBP binding, 1536-well; stronger effect = lower value. CtBP / adenovirus E1A interaction (AlphaScreen); in the data active means activity change below about -65%; inconclusive means mostly about -30% to -63%; further: on the % scale 0 is the no-effect control and ±100 the full control effect
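AlphaScreen with 125 nM GST-E1A and 125 nM His-CtBP (5X stocks) in Tris pH 8.0, 300 mM NaCl, BSA, Tween 20, TCEP. Compounds preincubated 2 h at 37 deg C, then glutathione donor/nickel acceptor beads added for 1 h at 37 deg C in dark.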
Six1-Eya2 inh: qHTS Assay for Inhibitors of the Six1/Eya2 Interaction; Homeobox protein SIX1 (Homo sapiens) + Protein phosphatase EYA2 (Homo sapiens), …; AlphaScreen GST-Six1/His-Eya2 binding, biochemical; stronger effect = lower value; activity change, % (test concentration not listed); 0.56% of 360,000 active; AID 651725, 2012; in the data active means activity change below about -65%; inconclusive means mostly about -30% to -63%; further: on the % scale 0 is the no-effect control and ±100 the full control effect
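AlphaScreen with GST-Six1 and His-Eya2 (5X mix: 250 nM and 500 nM), glutathione donor and nickel acceptor beads; buffer 50 mM Tris pH 8.0, 300 mM NaCl, 1 mM TCEP; 1 h at 37 C in the dark.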
JMJD2A Tudor inh: qHTS Assay for Inhibitors of JMJD2A-Tudor Domain; Lysine-specific demethylase 4A (Homo sapiens), O75164; AlphaScreen JMJD2A-Tudor / H3K4me3 peptide binding; Potency, µM (top dose mostly 114 µM), without a hit: at the top dose activity change, negative = inhibition, most hits filed as inhibitors; 4.4% of 390,000 active; AID 504339, 2011; further: potency means the concentration at half of the fitted maximal effect; on the % scale 0 is the no-effect control and ±100 the full control effect; nearly all actives have a fitted effect of over 50% in size
Active calls of the source: *; ? = inconclusive; . = no result shown; [ ] = another dose, or the depositor's remark. Unless noted, the call rests on the fitted dose curve; in most records, active means well fitted inhibition curve with a large enough effect; inconclusive means small, poorly fitted or top-dose-only effect; inactive means no such curve, though single readings can be large or run the other way.

SMILES	TDP1 inh	BAZ2B block	HP1b chromo inh	CtBP-E1A blk	Six1-Eya2 inh	JMJD2A Tudor inh
O=[N+]([O-])c1nn(-c2ccc3c(c2)OCCO3)n(O)c1=Nc1ccc(Cl)cc1	10%	?	-5%	-14	-20	-30%
O=C(NCc1ccc(F)cc1)c1cc(-c2ccc(Cl)cc2)n[nH]1	-6%	-4%	26%	.	.	-12%
Cc1cccc2c1-c1sc(C(=O)Nc3ccccc3N3CCN(C)CC3)cc1CO2	3%	45µM*	-7%	2	-8	?
Cc1ccc(NC(=O)CSc2nnc(-c3ccccn3)n2N)c(Br)c1	7%	13µM*	26%	?	?	?
CC(C)C[C@@H]1NC(=O)[C@H](C(C)C)NC(=O)c2cc([N+](=O)[O-])cc(I)c2NCC[C@@H](C(N)=O)NC1=O	-3%	79µM*	23%	0	4	-20%
CCCOc1ccccc1Cn1c(=O)sc2ccccc21	-10%	244%	153%	.	.	168%
O=C(O)c1cccc(N2C(=O)/C(=C/c3ccc(SCc4ccc(Cl)cc4)o3)SC2=S)c1	.	32µM*	-16%	-4	?	45µM*
COc1ccc(CNC2CCCc3ccccc32)c(OC)c1 (stereo unspecified)	.	4%	?	-4	-4	50µM*
Fc1ccc(-n2nc(-c3ccccc3)c3cnc4ccccc4c32)cc1Cl	2%	39%	61%	.	.	-17%
Cc1cccc(CN2CCCC(C(=O)N3CCc4ccccc4C3)C2)c1 (stereo unspecified)	-3%	50µM*	26%	-6	0	1%
Cc1ccc(C(C)C)c(OCC(=O)NN=C(CCl)CCl)c1	.	56µM*	.	.	.	.
COC(=O)Cn1nc(C)c2c(C)n(-c3ccccc3)nc2c1=O	3%	-2%	3%	.	.	-14%
NC(=S)N/N=C1/CCSc2ccc3ccccc3c21	8%	50µM*	?	.	-14	-11%[11.4 µM]
Cc1ncc(CN2CCCC(C(=O)Nc3ccc(-c4cscn4)cc3)C2)cn1 (stereo unspecified)	5%	-4%	33%	3	-11	-14%
O=C(O)c1ccccc1OC1=NS(=O)(=O)c2ccccc21	2%	.	.	.	.	79µM*
CC(=O)Nc1ccc(Nc2nc(-c3sc(NC(C)=O)nc3C)cs2)cc1	.	50µM*	-13%	-4	-12	?
CC(=O)Nc1ccc(/C=N/Nc2nc3ccccc3[nH]2)cc1	-2%	-8%	18%	.	-6	-30%
COc1cc(/C=N/n2c(C3CCCCC3)n[nH]c2=S)cc(OC)c1O	.	-18%	?	-4	5	2.8µM*
Cn1c(=O)n2n(c1=O)[C@H]1[C@H](O)[C@H]3O[C@@H]3/C(=N/OCc3ccccc3)[C@@H]1CC2	8%[21 µM]	.	.	.	.	.
CC(=O)OCCCNc1cc(SCc2ccco2)c2nonc2c1[N+](=O)[O-]	-3%	?	?	-11	?	50µM*
Cc1nnc(-c2ccccc2)nc1N(C)C	8%	0%	50%	1	-8	10%
COc1cc(C)c(CN2CCSCC2)cc1C	.	?	-3%	.	-1	32µM*
COC(=O)NC1C=CCCC1C(C)=O (stereo unspecified)	4%	.	.	.	.	.
CCOc1ccc(C(=O)CC(NCc2cccs2)C(=O)O)cc1 (stereo unspecified)	-3%	-26%	6%	-16	13	89µM*
CCC(CC)NCc1ccc(OC)cc1OC	1%	13%	19%	10	6	-12%
SMILES	TDP1 inh	BAZ2B block	HP1b chromo inh	CtBP-E1A blk	Six1-Eya2 inh	JMJD2A Tudor inh
NC(=O)c1cc([N+](=O)[O-])c(Cl)cc1NCc1ccccn1	-3%	79µM*	10%	?	-18	56µM*
CN(C)c1ccc(/C=C(/NC(=O)c2ccccc2)C(=O)N/N=C/c2ccc([N+](=O)[O-])c(O)c2)cc1	-11%	18µM*	?	?	?	45µM*
Cc1ccc2c(c1)N(C(=O)c1ccco1)C(C)(C)c1ssc(=S)c1-2	14%	10µM*	?	?	?	14µM*
CCCCN(CC)CCOc1cccc2ccccc12	15%	.	.	.	.	.
CCc1ccccc1NC(=O)CNC(=O)c1ccc(OCc2cn3ccccc3n2)cc1	28µM*	.	0%[57 µM]	0	1	?
S=c1[nH]nc(CCCc2n[nH]c(=S)o2)o1	.	-29%	?	1	8	2.8µM*
CCOC(=O)c1[nH]cnc1C(=O)Nc1ccncc1	5%	50µM*	1%	-3	-24	28µM*
Cc1ccc(C)c(NC(=O)CSc2nc(=O)n(Cc3ccccn3)c3c2CCC3)c1	0%	7%	29%	.	.	2%
O=C(CSc1c2c(nc3ccccc13)CCC2)Nc1ccc(F)cc1F	2%	.	28%	.	.	-14%
CS(=O)(=O)N1CCN(Cc2ccccc2C(F)(F)F)CC1	5%	3%	30%	0	6	-16%[11.4 µM]
C=CCn1c(-c2ccncc2)n[nH]c1=S	-5%	?	36%	3	2	16µM*
Cc1c(P(=S)(c2ccccc2)c2ccccc2)[n+]2ccccc2n1Cc1ccccc1	1%	.	.	.	.	-18%
Cc1cc(Cl)ccc1OCCCC(=O)NN	0%	-19%	31%	0	-2	-8%
Cc1cccc(OCC(O)CN2CCN(c3ccccn3)CC2)c1C (stereo unspecified)	10%	-21%[57.1 µM]	2%	-1	2	79µM*
CN(C(=O)Cn1cnc2onc(-c3ccc(F)cc3)c2c1=O)c1ccccc1Cl	5%	10%[57.1 µM]	-2%	.	.	-21%
COc1ccc(OCc2cn(CC(=O)c3ccc(O)cc3)nn2)cc1	.	.	8%	-3	1	-32%
CC(C)c1ccc(NC(=O)CCS(=O)(=O)c2ccc3c(c2)CC(=O)N3C)cc1	8%	0%	15%	.	.	5%
O=C(N/N=C/C(Cl)=C\c1ccccc1)c1cnccn1	4%	2%	17%	-85*	?	-5%
COc1cccc(CN2CCN(C(=O)c3ccco3)CC2)c1OC	.	.	45µM*	13	3	5.6µM*
